# Rows were chosen to be rich in hits. Some 12% of all compounds tested hit in one or more screens of this group.
# CHOP inhibitor = inhibitors of CHOP induction in ER stress response; AID 2732; hit rate 3.8% among 220,000; inhibition, % at 10 µM; CHO-K1 CHOP-promoter luciferase, tunicamycin-induced, 15-18 h;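 active = compounds that reduced the stress-induced luciferase reporter signal by more than about 70% of percent inhibition, limit read from the data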;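 note: 0% = tunicamycin plus vehicle and 100% = wells without tunicamycin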
# Lmaj promast = Leishmania major promastigote growth inhibition | Leishmania major promastigotes, resazurin fluorescence viability | inhibition, % at 10 µM | hit rate 9% among 200,000; in the data active = inhibition above about 50%;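 note: promastigotes grown with compound for 44 hours at 28 °C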
# WT yeast gro inh = growth inhibition of WT yeast, mitochondrial fusion screen; hit rate 2.1% among 190,000; mitochondrial fusion phenotypic screen, WT strain; AID 1362; inhibition, % at 10 µM; in the data active = inhibition above about 58%; tested in S. cerevisiae
# Arbovirus anti = blocks arbovirus infection | arbovirus infection cell-based antiviral screen | inhibition, % at 10 µM | hit rate 0.37% among 200,000; in the data active = inhibition above about 30%
# An asterisk follows results filed as active; . = no result given.
SMILES,CHOP inhibitor,Lmaj promast,WT yeast gro inh,Arbovirus anti
COc1ccc(C2Nc3cc(OC)ccc3-n3cccc32)cc1 (stereo not given),17,.,.,.
O=C(O)CCC(=O)Nc1nc2ccccc2s1,72*,-1,-8,0
Clc1ccc(SCCCCn2ccnc2)cc1,7,100*,34,-7
CCCCN(CC)Cc1ccc(CNC(=O)Nc2ccc(Cl)cc2)o1,3,98*,-4,-15
CCOc1ccccc1-c1cc(-c2n[nH]c(=S)n2CC)c2ccccc2n1,1,-5,5,2
Cc1cccc(C)c1NC(=O)CCCSc1nnc(-c2ccc(Cl)cc2)n1-c1ccccc1,16,56*,36,18
O=C(CN1C(=O)c2ccccc2C1=O)Nc1ccc(Cl)cn1,15,-3,-1,4
Cc1nn(-c2ccccc2)c2sc(C(=O)N(CC(=O)NC(C)(C)C)Cc3ccco3)cc12,19,60*,3,-23
CC[n+]1ccc(C[n+]2ccccc2)c2ccccc21,22,38,-7,8
COC(=O)CN(c1ccc2c(c1)OCCO2)S(=O)(=O)c1ccccc1,4,2,73*,7
COc1ccc(/C=N/NC(=O)C2c3ccccc3-c3ccccc32)cc1,80*,6,-5,-8
CCOC(=O)c1cc(=O)n(Cc2ccccc2C)c2ccccc12,71*,10,-18,14
CCCCOc1ccc(C(=O)N2CCCCCC2)cc1,37,1,-5,-4
S=C(NC1CCCCC1)N(CCc1ccccc1)CCc1ccccc1,24,18,62*,16
N#C/C(=C\c1c[nH]c2ccccc12)C(=O)c1ccc(O)c(O)c1,-1,.,.,.
Clc1ccc(-c2nnc(COc3ncnc4sccc34)o2)cc1,2,29,-6,5
O=C(Nc1nnc(-c2ccccc2Cl)o1)c1ccc(S(=O)(=O)N2CCCCCC2)cc1,61,99*,4,-14
Cc1cc(N2CCN(C)CC2)nc2ccc(NC(=O)CCC(=O)NCCC3=CCCCC3)cc12,.,100*,.,.
CCOC(=O)c1ccc(NC(=O)CSc2ccc(-c3ccncc3)nn2)cc1,-6,75*,6,-12
O=[N+]([O-])c1cc(/C=N/Nc2nc3ccccc3[nH]2)c(O)cc1O,23,99*,16,-26
OCC1(Cc2ccccc2)CCN(Cc2ccccn2)CC1,13,-4,-3,3
CNCc1ccc(OCc2ccccc2)c(OC)c1,30,80*,-1,-6
CCOc1ccc(C(=O)Nc2cc(-c3nc4ccccc4[nH]3)ccc2Cl)cc1[N+](=O)[O-],79*,96*,16,-29
O=C1NN=C(c2ccc(Br)cc2)CC1c1ccc(Cl)cc1 (stereo not given),91*,7,58*,12
Clc1cccc(CSc2ncn(-c3ccccc3)n2)c1,93*,-3,40,-18
SMILES,CHOP inhibitor,Lmaj promast,WT yeast gro inh,Arbovirus anti
Cc1cc(C)cc(N(CC(=O)N2CCN(c3ccccc3)CC2)S(=O)(=O)c2c(C)noc2C)c1,76*,10,19,22
O=C(Nc1ncn[nH]1)c1ccc(S(=O)(=O)N2CCOCC2)cc1,13,8,16,0
O=C(OC[C@@H]1CCCN2CCCC[C@H]12)c1cc2ccccc2oc1=O,14,-3,21,5
O=C(CN1C2=NCCCN2c2ccccc21)c1ccc(Cl)cc1Cl,20,100*,11,-19
CCc1cc[n+](C2=C([O-])c3ccccc3C(=O)/C2=N\S(=O)(=O)c2cccs2)cc1,-25,99*,19,-34
Cc1cc2oc(=O)cc(CN3CCC(C)CC3)c2cc1Cl,85*,8,6,4
COc1ccc(-c2nc(N)n(C(=O)c3cccs3)n2)cc1,-6,-2,-6,5
COc1cc(CC(=O)OCC(=O)Nc2cc([N+](=O)[O-])ccc2Cl)cc(OC)c1OC,0,-5,-13,-3
COCCNCC1C(Oc2ccc(Cl)cc2)C(=O)N1c1ccccc1C (stereo not given),38,-3,5,5
Cc1c(C#N)c(NC(=O)CCl)n(Cc2ccccc2)c1C,-12,90*,-24,5
CC(C)(C)c1ccc(NC(=O)Cn2cnc3cc([N+](=O)[O-])ccc3c2=O)cc1,91*,10,11,5
CCOC(=O)c1c(NC(=O)CSc2nnc3ccccn23)sc2c1CCC2,61,9,11,7
CCOC(=O)c1c(-c2ccccc2)csc1NC(=O)CCN1CCOCC1,-4,98*,57,8
C/C(=N\NC(=O)CCn1nnc2ccccc21)c1ccco1,-9,.,.,.
Cc1ccc(S(=O)(=O)n2[nH]c(=O)c(CCO)c2C)cc1,15,-4,3,-3
Cc1ccc(N2C(=O)c3ccccc3C2C(=O)c2ccc(C)c(C)c2O)cc1 (stereo not given),-5,.,.,.
COc1ccccc1CN(Cc1cc2cc(C)ccc2[nH]c1=O)Cc1nnnn1Cc1ccco1,19,61*,12,-15
CCOC(=O)c1cc(-c2ccc(OC)cc2)n(CCC(=O)NCCN2CCC(C)CC2)c1C,7,23,9,-16
O=C1OC(c2cccs2)=N/C1=C/c1ccc(-c2cccc(C(=O)O)c2)o1,-7,-7,3,13
O=C(NCCc1ccccc1)C1CCC(CNS(=O)(=O)c2cccc3cccnc23)CC1 (stereo not given),-7,.,.,.
CC[n+]1c(/C=C/c2ccc(N(C)C)cc2)ccc2ccccc21,68,100*,89,-25
CCOC(=O)c1c(C)n(C)c2ccc(O)c(CN3CCN(C)CC3)c12,-5,-3,-9,4
C=CCN(c1ccccc1C(=O)NCC(=O)O)S(=O)(=O)c1ccccc1C,9,.,.,.
COC(=O)c1c(-c2ccccc2)c[nH]c1C,-7,.,.,.
O=C(c1ccccc1)N1CCN(CC2CC=CCC2)CC1 (stereo not given),79*,70*,-10,11
SMILES,CHOP inhibitor,Lmaj promast,WT yeast gro inh,Arbovirus anti
O=C(C1=C[C@@H](c2csc3ccccc23)C[C@@H](OCCCCO)O1)N1CCN(Cc2ccc3c(c2)OCO3)CC1,9,23,19,-17
Cn1cccc1/C=C1\CCC/C(=C\c2cccn2C)C1=O,-46,44,21,25
CCN(CC)CCOc1c(Br)ccc2c1sc1nc3n(c(=O)c12)CCC3,-15,80*,10,30
COc1ccc(C(=O)/C=C/c2cccs2)c(OC(=O)N2CCOCC2)c1,-37,41,-3,9
COC(=O)c1nc(N)sc1-c1ccc(Cl)c(Cl)c1,14,.,.,.
CC1(C)C2CCC(C2)C1(C)NC(=O)C[N+](C)(C)C (stereo not given),-4,.,.,.
CC(Sc1nc2ccccc2s1)C(=O)c1c(N)n(C)c(=O)n(C)c1=O (stereo not given),8,8,-11,1
Cc1ccc(C)c(OCCOCCN2CCOCC2)c1,-20,92*,5,1
O=C(CSC(=S)N1CCCCC1)Nc1ncc2c(n1)CCCC2=O,1,.,.,.
CC[n+]1c(C)sc2sc3ccccc3c21,2,.,.,.

# Source: PubChem (several laboratories)
